Measurements from PubChem BioAssay AID1159580 (chemical genetic matrix, 2015).
Among all 5,500 compounds or so, about 2,000 (36%) were called active. Roughly 18% stayed inconclusive and do not appear here. No stated cut-off is given here; in the data, active means normalized growth mostly below about 0.91 (no sharp cut-off); inconclusive means no clear call, values can overlap the other calls; inactive means mostly above about 0.92. The list shows a part of the results.

Test: chemical genetic growth profiling, strain panel (AID 1159580);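 further: tested at 20 µM; growth read once vehicle control cultures reached saturation at 30 °C; 1 = growth at the plate median or of vehicle wells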
Settings: growth OD

Measured: normalized growth

Nc1nc2ncc(=O)[nH]c2c(=O)[nH]1
inactive: S. cerevisiae deletion strains, locus YJR075W, strain HOC1, stronger effect = lower value 1.02 | S. cerevisiae deletion strains, locus YKL009W, strain mrt4, stronger effect = lower value 0.973 | S. cerevisiae deletion strains, locus YKL068W, stronger effect = lower value 0.981 | S. cerevisiae deletion strains, locus YKL085W, strain MDH1 (second series), stronger effect = lower value 0.991 | S. cerevisiae deletion strains, locus YKL085W, strain MDH1, stronger effect = lower value 0.991 | S. cerevisiae deletion strains, locus YKL160W, strain elf1, stronger effect = lower value 0.975 | S. cerevisiae deletion strains, locus YKL190W, strain CNB1, stronger effect = lower value 0.991 | S. cerevisiae deletion strains, locus YKR001C, strain vps1, stronger effect = lower value 0.999 | S. cerevisiae deletion strains, locus YKR026C, strain gcn3, stronger effect = lower value 0.977 | S. cerevisiae deletion strains, locus YKR091W, strain srl3, stronger effect = lower value 0.979 | S. cerevisiae deletion strains, locus YLL001W, strain dnm1, stronger effect = lower value 0.946 | S. cerevisiae deletion strains, locus YLL026W, stronger effect = lower value 0.982 | S. cerevisiae deletion strains, locus YLL041C, strain sdh2, stronger effect = lower value 0.976 | S. cerevisiae deletion strains, locus YLR027C, strain aat2, stronger effect = lower value 0.984 | S. cerevisiae deletion strains, locus YLR039C, strain RIC1, stronger effect = lower value 0.997 | S. cerevisiae deletion strains, locus YLR058C, strain SHM2, stronger effect = lower value 0.996 | S. cerevisiae deletion strains, locus YLR102C, strain apc9, stronger effect = lower value 0.984 | S. cerevisiae deletion strains, locus YLR113W, strain HOG1, stronger effect = lower value 0.941 | S. cerevisiae deletion strains, locus YLR221C, strain rsa3, stronger effect = lower value 0.977 | S. cerevisiae deletion strains, locus YLR258W, strain gsy2, stronger effect = lower value 0.982 | S. cerevisiae deletion strains, locus YLR262C, strain YPT6 (second series), stronger effect = lower value 0.986 | S. cerevisiae deletion strains, locus YLR262C, strain YPT6, stronger effect = lower value 0.994 | S. cerevisiae deletion strains, locus YLR268W, strain sec22, stronger effect = lower value 1.01 | S. cerevisiae deletion strains, locus YLR320W, strain mms22, stronger effect = lower value 0.972 | S. cerevisiae deletion strains, locus YLR330W, strain CHS5, stronger effect = lower value 0.992 | S. cerevisiae deletion strains, locus YLR342W, strain FKS1 (second series), stronger effect = lower value 0.997 | S. cerevisiae deletion strains, locus YLR342W, strain FKS1, stronger effect = lower value 0.987 | S. cerevisiae deletion strains, locus YLR357W, strain rsc2, stronger effect = lower value 0.967 | S. cerevisiae deletion strains, locus YLR370C, strain arc18, stronger effect = lower value 0.965 | S. cerevisiae deletion strains, locus YLR371W, strain rom2, stronger effect = lower value 0.976 | S. cerevisiae deletion strains, locus YLR384C, strain iki3, stronger effect = lower value 0.968 | S. cerevisiae deletion strains, locus YLR418C, strain cdc73, stronger effect = lower value 1.05 | S. cerevisiae deletion strains, locus YML016C, strain PPZ1, stronger effect = lower value 1 | S. cerevisiae deletion strains, locus YML032C, strain rad52, stronger effect = lower value 0.967 | S. cerevisiae deletion strains, locus YML120C, strain ndi1, stronger effect = lower value 0.972 | S. cerevisiae deletion strains, locus YML124C, strain tub3, stronger effect = lower value 0.998 | S. cerevisiae deletion strains, locus YMR058W, strain fet3, stronger effect = lower value 0.988 | S. cerevisiae deletion strains, locus YMR078C, strain ctf18, stronger effect = lower value 0.979 | S. cerevisiae deletion strains, locus YMR125W, strain sto1, stronger effect = lower value 0.969 | S. cerevisiae deletion strains, locus YMR129W, stronger effect = lower value 0.972 | S. cerevisiae deletion strains, locus YMR205C, strain PFK2, stronger effect = lower value 0.967 | S. cerevisiae deletion strains, locus YMR223W, strain ubp8, stronger effect = lower value 0.989 | S. cerevisiae deletion strains, locus YMR231W, strain pep5, stronger effect = lower value 0.979 | S. cerevisiae deletion strains, locus YMR263W, strain SAP30, stronger effect = lower value 1.01 | S. cerevisiae deletion strains, locus YMR307W, strain GAS1, stronger effect = lower value 1 | S. cerevisiae deletion strains, locus YNL067W, strain RPL9B, stronger effect = lower value 1.03 | S. cerevisiae deletion strains, locus YNL071W, strain lat1, stronger effect = lower value 0.984 | S. cerevisiae deletion strains, locus YNL128W, strain TEP1, stronger effect = lower value 1.03 | S. cerevisiae deletion strains, locus YNL153C, strain GIM3, stronger effect = lower value 1.01 | S. cerevisiae deletion strains, locus YNL183C, strain NPR1, stronger effect = lower value 0.942 | S. cerevisiae deletion strains, locus YNL209W, strain ssb2, stronger effect = lower value 0.993 | S. cerevisiae deletion strains, locus YNL233W, strain BNI4, stronger effect = lower value 1.01 | S. cerevisiae deletion strains, locus YNL248C, strain rpa49, stronger effect = lower value 0.98 | S. cerevisiae deletion strains, locus YNL250W, strain rad50, stronger effect = lower value 0.987 | S. cerevisiae deletion strains, locus YNL271C, strain bni1, stronger effect = lower value 0.995 | S. cerevisiae deletion strains, locus YNL298W, strain CLA4, stronger effect = lower value 1 | S. cerevisiae deletion strains, locus YNL307C, strain MCK1, stronger effect = lower value 0.991 | S. cerevisiae deletion strains, locus YNL322C, strain KRE1 (second series), stronger effect = lower value 0.967 | S. cerevisiae deletion strains, locus YNL322C, strain KRE1, stronger effect = lower value 1.01 | S. cerevisiae deletion strains, locus YNR049C, strain mso1, stronger effect = lower value 0.973 | S. cerevisiae deletion strains, locus YNR052C, strain pop2, stronger effect = lower value 0.983 | S. cerevisiae deletion strains, locus YOL006C, strain TOP1, stronger effect = lower value 1.11 | S. cerevisiae deletion strains, locus YOL012C, strain htz1 0.879 | S. cerevisiae deletion strains, locus YOL147C, strain pex11, stronger effect = lower value 0.978 | S. cerevisiae deletion strains, locus YOR001W, strain rrp6, stronger effect = lower value 0.986 | S. cerevisiae deletion strains, locus YOR061W, strain CKA2, stronger effect = lower value 1.01 | S. cerevisiae deletion strains, locus YOR069W, strain VPS5, stronger effect = lower value 1 | S. cerevisiae deletion strains, locus YOR070C, strain gyp1, stronger effect = lower value 0.983 | S. cerevisiae deletion strains, locus YOR080W, strain dia2, stronger effect = lower value 0.978 | S. cerevisiae deletion strains, locus YOR083W, strain WHI5, stronger effect = lower value 0.966 | S. cerevisiae deletion strains, locus YOR106W, strain vam3, stronger effect = lower value 0.988 | S. cerevisiae deletion strains, locus YOR136W, strain idh2, stronger effect = lower value 0.987 | S. cerevisiae deletion strains, locus YOR144C, strain elg1, stronger effect = lower value 0.989 | S. cerevisiae deletion strains, locus YOR184W, strain ser1, stronger effect = lower value 0.968 | S. cerevisiae deletion strains, locus YOR231W, strain MKK1, stronger effect = lower value 0.938 | S. cerevisiae deletion strains, locus YOR265W, strain rbl2, stronger effect = lower value 0.981 | S. cerevisiae deletion strains, locus YOR270C, strain vph1, stronger effect = lower value 0.951 | S. cerevisiae deletion strains, locus YOR290C, strain snf2, stronger effect = lower value 0.911 | S. cerevisiae deletion strains, locus YOR316C, strain cot1, stronger effect = lower value 0.985 | S. cerevisiae deletion strains, locus YPL051W, strain arl3, stronger effect = lower value 0.984 | S. cerevisiae deletion strains, locus YPL055C, strain LGE1, stronger effect = lower value 1.02 | S. cerevisiae deletion strains, locus YPL078C, strain atp4, stronger effect = lower value 0.97 | S. cerevisiae deletion strains, locus YPL106C, strain sse1, stronger effect = lower value 0.948 | S. cerevisiae deletion strains, locus YPL240C, strain hsp82, stronger effect = lower value 0.984 | S. cerevisiae deletion strains, locus YPL241C, strain CIN2, stronger effect = lower value 0.994 | S. cerevisiae deletion strains, locus YPL256C, strain CLN2, stronger effect = lower value 0.963 | S. cerevisiae deletion strains, locus YPR119W, strain clb2, stronger effect = lower value 0.974 | S. cerevisiae deletion strains, locus YPR141C, strain kar3, stronger effect = lower value 0.975 | S. cerevisiae deletion strains, locus YPR163C, strain tif3, stronger effect = lower value 0.988 | S. cerevisiae deletion strains, locus YPR167C, strain met16, stronger effect = lower value 1 | S. cerevisiae deletion strains, strain wtn01, stronger effect = lower value 0.994 | S. cerevisiae strains, strain wild type, stronger effect = lower value 1
